# Assay: High-throughput drug toxicity screening in the BPDCN cell line Cal-1 (AID 1224825)
# Conditions: Cal-1 BPDCN cell viability, qHTS; at 45.8 µM (top of the series) unless noted
# From the text: Blastic plasmacytoid dendritic cell neoplasm (BPDCN) is a rare, aggressive and largely incurable hematologic malignancy originating from plasmacytoid dendritic cells (pDCs). Although an initial response to chemotherapy is common, BPDCN prognosis is extremely poor and most patients relapse with drug-resistant disease leading to a median overall survival of ~1 year after diagnosis. To explore novel potential therapeutic strategies in BPDCN, we performed a high-throughput drug toxicity screening in BPDCN cell liens, using of a library of 1,912 small molecules, enriched for compounds that are either approved or in early stages of development for cancer therapy.
# A total of 500 exponentially growing Cal-1 cells were seeded per well in 5 uL of media (RPMI + Glutamine, without phenol red plus10% FBS and 1X Pen/Strep) into 1536-well solid white high base tissue culture treated Greiner One Bio Plates (789173-F), using a multidrop combi dispenser and a small sterile cassette. Compounds and controls totaling 23nL per well (negative control DMSO and positive control 9.2 uM Bortezomib-final) were immediately added to the plates using a 1536 head pin tool from Kalypsys. The plates were then covered with stainless steel gasket lids from Kalypsys and incubated for 48 hours at 37C under 95% relative humidity with 5% CO2. After 48 hours, the plates were removed and allowed to reach room temperature before 3 uL of Cell Titer Glo reagent (Promega) were added using an Aurora Flying Reagent Dispenser Bioraptor. The plates were then spun at 1000 rpms to remove bubbles and incubated for 15 minutes at room temperature before reading on a ViewLux using a luminescent filter with a 10 second exposure. The relative luciferase units were used to calculated percent activity using DMSO as 100% and Bortezomib as 0%.
row,Structure (SMILES),viability (% of control)
1,CC(=Cc1ccccc1)C=C1SC(=S)N(CC(=O)O)C1=O,125%
2,COc1ccc(Cc2ccc(NC(N)=O)cc2)cc1-c1cccc(Cl)c1,91.3%
3,O=C(CCN1CCN(C(=O)OCc2cc(Cl)cc(Cl)c2)CC1)c1ccc2[nH]c(=O)oc2c1,115%
4,CN1CCN(CCOc2cc(OC3CCOCC3)c3c(Nc4c(Cl)ccc5c4OCO5)ncnc3c2)CC1,2.69%
5,CC(C)(C)Cn1c(N)nc2ccc(-c3[nH]c(C(C)(C)C)nc3-c3ccc(F)cc3)nc21,59.3%
6,N[C@H](CSC(c1ccccc1)(c1ccccc1)c1ccccc1)C(=O)O,12%
7,Clc1ccc(CCC(Cn2ccnc2)Sc2c(Cl)cccc2Cl)cc1 (stereo not given),67.7%
8,Clc1cc(Cl)cc(CNc2ncncc2-c2ccc3c(c2)OCO3)c1,11.1%
9,CN[C@@H](C)C(=O)N[C@H]1CN(C(=O)CC(C)C)CC[C@H]2CC[C@@H](C(=O)NC(c3ccccc3)c3ccccc3)N2C1=O,9.02%
10,c1ccc2c(-c3cnn4cc(-c5ccc(N6CCNCC6)cc5)cnc34)ccnc2c1,3.05%
11,O=c1cc(-c2ccccc2)oc2cc(O)cc(O)c12,52.1%
12,O=C(O)c1ccc(-c2cc3cccnc3c(-c3ccc4nonc4c3)n2)cc1,18.7%
13,COc1cc(O)c2c(c1)C(=O)c1cc(C)cc(O)c1C2=O,101% [at 23.2 µM]
14,NC(=O)[C@@H](CCC(F)(F)F)N(Cc1ccc(-c2ncon2)cc1F)S(=O)(=O)c1ccc(Cl)cc1,93.2%
15,COc1cc(Nc2ncc(F)c(Nc3ccc4c(n3)NC(=O)C(C)(C)O4)n2)cc(OC)c1OC,58.1%
16,CCOC(CN1C(=O)[C@](CC(=O)Nc2ccc(C)cc2)(NC(=O)Nc2ccc(C)cc2)c2ccccc21)OCC,46.4%
17,CC(=O)O[C@]1(C(C)=O)CC[C@@H]2[C@@H]3C[C@H](C)C4=CC(=O)CC[C@]4(C)[C@H]3CC[C@@]21C,95.7%
18,COc1ccc(C2Sc3ccccc3N(CCN(C)C)C(=O)C2OC(C)=O)cc1 (stereo not given),90%
19,NC1=N[C@@]2(c3cc(NC(=O)c4ccc(F)cn4)ccc3F)COC[C@@H]2CS1,12.9%
20,Cc1ccccc1C(C(=O)NC1CCCCC1)N(C(=O)Cn1ccnc1C)c1cccc(F)c1 (stereo not given),107%

row,Structure (SMILES),viability (% of control)
1,O=C(Nc1c(Cl)cncc1Cl)c1ccc(OC(F)F)c(OCC2CC2)c1,105%
2,CN(C)C1CCN(C(=O)c2ccc(NC(=O)Nc3nc(N4CCOCC4)nc(N4CCOCC4)n3)cc2)CC1,12.5%
3,C[C@H](NC(=O)C(=O)Nc1ccccc1C(C)(C)C)C(=O)N[C@@H](CC(=O)O)C(=O)COc1c(F)c(F)cc(F)c1F,8.98%
4,CC(C)n1cnc2c(NCCCCCCNC(=O)OC(C)(C)C)nc(NCCO)nc21,100%
5,C=C1C(=O)[C@@]23C(CC[C@@H]1[C@H]2O)[C@@]12CO[C@]3(O)[C@@H](O)[C@@H]1C(C)(C)CC[C@@H]2O (stereo not given in full),2.13%
6,NC(=O)c1cnc(-c2ccc(C3(N)CCC3)cc2)c(-c2ccccc2)c1,67%
7,O=C(O)CCC1CCC(c2cc(F)ccc2F)(S(=O)(=O)c2ccc(Cl)cc2)CC1 (stereo not given),9.48%
8,CN1C[C@H]2c3ccccc3Oc3ccc(Cl)cc3[C@@H]2C1,73.9%
9,CN(C)CCC=C1c2ccccc2COc2ccc(CC(=O)O)cc21,98%
10,CC=CC[C@@H](C)C(=O)[C@H]1C(=O)N[C@@H](C(C)C)C(=O)N(C)CC(=O)N(C)[C@@H](CC(C)C)C(=O)N[C@@H](C(C)C)C(=O)N(C)[C@@H](CC(C)C)C(=O)N[C@@H](C)C(=O)N[C@H](C)C(=O)N(C)[C@@H](CC(C)C)C(=O)N(C)[C@@H](CC(C)C)C(=O)N(C)[C@@H](C(C)C)C(=O)N1C,37%
11,Cn1cc(C=C2C(=O)Nc3cccnc32)c2ccccc21,63.5%
12,O=C1NC(=O)C(=Cc2cccc(C(F)(F)F)c2)S1,110%
13,O=C(O)[C@H]1O[C@H](Oc2cc3oc(-c4ccccc4)cc(=O)c3c(O)c2O)[C@H](O)[C@@H](O)[C@H]1O,105%
14,COc1ccc(-c2nc(N3CCOCC3)c3sc(CN(C)c4ncc(C(=O)NO)cn4)cc3n2)cn1,2.7%
15,COc1ccc(-c2cc(=O)c3c(O)cc(O)cc3o2)cc1O,16.3%
16,O=C(CCCCCCC(=O)Nc1ccccc1)NO,7.8%
17,Cn1c(N2CCCCS2(=O)=O)nc(C(=O)NCc2ccc(F)cc2)c(O)c1=O,96.9%
18,O=C(O)c1c(Cl)c(Cl)c(Cl)c(Cl)c1-c1c2cc(I)c(=O)c(I)c-2oc2c(I)c(O)c(I)cc12,55.1%
19,O=C(OCC#CCSc1nnc(-c2cccc3ccccc23)o1)c1cc2ccccc2s1,118%
20,NS(=O)(=O)c1ccc(NC2=CC(=O)c3ccccc3C2=O)cc1,88.5%

# Source: PubChem BioAssay (NCATS)
